From the supplement of paper PMC10849652
About 7,900 targets were measured; listed, in parts, are those with a hit and a random draw of the rest. About 0.6% of all pairs of compound and target were hits.

Compound: c1cn2cc(-c3ccc4cn[nH]c4c3)nc(Nc3ccc(N4CCOCC4)cc3)c2n1 [entospletinib]
Experiment: log2 fold change, soluble protein after heating vs DMSO (PISA); higher = thermal stabilisation; K562 cells, 10 uM, 30 min; active = over 0.2 and 3.5 SD of the protein, either way, in both replicates (recomputed)
Procedure, shortened: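 K562 cells at 2×10^6 cells/mL were exposed to 10 μM compound for 30 min, then aliquots were heated for 3 min across 48°C-58°C, pooled, and extracted in PBS containing 0.5% NP-40 at 4°C. The supernatant after 21,000xg for 90 min was taken as soluble protein and measured by TMTpro 16plex LC-MS/MS with channel sums equalised. Thermal stability is reported relative to control samples, with values from duplicates. Fold changes are given on a log2 scale.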

Chain of UniProt O60583 (O60583 whole entry, looked up): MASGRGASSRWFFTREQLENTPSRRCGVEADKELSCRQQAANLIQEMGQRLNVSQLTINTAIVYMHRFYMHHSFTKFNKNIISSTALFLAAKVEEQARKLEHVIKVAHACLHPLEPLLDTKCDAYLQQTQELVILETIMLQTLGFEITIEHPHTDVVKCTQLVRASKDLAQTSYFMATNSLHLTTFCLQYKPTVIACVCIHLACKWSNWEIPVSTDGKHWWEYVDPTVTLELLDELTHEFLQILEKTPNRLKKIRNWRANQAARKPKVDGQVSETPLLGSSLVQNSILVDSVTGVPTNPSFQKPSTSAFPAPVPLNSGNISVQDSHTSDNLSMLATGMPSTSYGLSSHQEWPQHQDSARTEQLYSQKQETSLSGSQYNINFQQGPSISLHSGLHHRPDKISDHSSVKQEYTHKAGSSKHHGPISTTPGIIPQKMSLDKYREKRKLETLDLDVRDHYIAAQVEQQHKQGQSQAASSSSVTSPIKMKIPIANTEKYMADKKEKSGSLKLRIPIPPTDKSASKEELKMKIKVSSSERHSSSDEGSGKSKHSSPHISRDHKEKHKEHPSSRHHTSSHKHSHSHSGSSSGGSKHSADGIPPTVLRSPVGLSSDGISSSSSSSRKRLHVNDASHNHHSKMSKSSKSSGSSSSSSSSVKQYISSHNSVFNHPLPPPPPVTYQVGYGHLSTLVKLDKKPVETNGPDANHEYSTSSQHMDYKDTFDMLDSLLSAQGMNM
Chain of UniProt Q96G23 (Q96G23 whole entry, looked up): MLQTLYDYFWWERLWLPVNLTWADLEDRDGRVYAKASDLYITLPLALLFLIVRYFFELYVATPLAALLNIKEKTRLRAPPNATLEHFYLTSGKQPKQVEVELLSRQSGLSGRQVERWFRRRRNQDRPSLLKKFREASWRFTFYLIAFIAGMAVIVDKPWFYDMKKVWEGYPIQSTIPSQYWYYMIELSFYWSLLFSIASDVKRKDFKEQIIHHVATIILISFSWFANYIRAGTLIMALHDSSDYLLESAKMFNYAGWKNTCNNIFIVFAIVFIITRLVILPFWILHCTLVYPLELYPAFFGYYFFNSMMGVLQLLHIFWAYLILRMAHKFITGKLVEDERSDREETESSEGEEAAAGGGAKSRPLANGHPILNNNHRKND
Chain of UniProt P08962 (P08962 whole entry, looked up): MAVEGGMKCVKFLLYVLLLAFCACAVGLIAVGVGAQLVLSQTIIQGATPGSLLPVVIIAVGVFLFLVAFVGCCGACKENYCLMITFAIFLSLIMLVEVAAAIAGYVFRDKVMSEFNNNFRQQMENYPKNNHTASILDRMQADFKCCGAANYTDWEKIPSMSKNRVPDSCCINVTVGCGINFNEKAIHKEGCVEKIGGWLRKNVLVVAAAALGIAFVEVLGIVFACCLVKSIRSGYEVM
Chain of UniProt Q5RI15 (Q5RI15 whole entry, looked up): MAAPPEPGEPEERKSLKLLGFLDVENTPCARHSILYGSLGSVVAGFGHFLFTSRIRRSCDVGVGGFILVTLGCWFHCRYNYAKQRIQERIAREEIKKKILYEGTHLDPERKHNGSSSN
Chain of UniProt P16152 (P16152 whole entry, looked up): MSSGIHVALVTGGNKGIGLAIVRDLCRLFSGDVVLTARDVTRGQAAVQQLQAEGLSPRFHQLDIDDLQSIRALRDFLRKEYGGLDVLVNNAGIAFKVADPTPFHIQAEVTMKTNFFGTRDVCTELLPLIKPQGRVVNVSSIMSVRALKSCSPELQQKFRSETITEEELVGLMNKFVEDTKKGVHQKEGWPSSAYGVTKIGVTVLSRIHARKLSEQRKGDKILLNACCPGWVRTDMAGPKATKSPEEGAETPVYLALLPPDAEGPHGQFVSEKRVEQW
Chain of UniProt Q8IX12 (Q8IX12 whole entry, looked up): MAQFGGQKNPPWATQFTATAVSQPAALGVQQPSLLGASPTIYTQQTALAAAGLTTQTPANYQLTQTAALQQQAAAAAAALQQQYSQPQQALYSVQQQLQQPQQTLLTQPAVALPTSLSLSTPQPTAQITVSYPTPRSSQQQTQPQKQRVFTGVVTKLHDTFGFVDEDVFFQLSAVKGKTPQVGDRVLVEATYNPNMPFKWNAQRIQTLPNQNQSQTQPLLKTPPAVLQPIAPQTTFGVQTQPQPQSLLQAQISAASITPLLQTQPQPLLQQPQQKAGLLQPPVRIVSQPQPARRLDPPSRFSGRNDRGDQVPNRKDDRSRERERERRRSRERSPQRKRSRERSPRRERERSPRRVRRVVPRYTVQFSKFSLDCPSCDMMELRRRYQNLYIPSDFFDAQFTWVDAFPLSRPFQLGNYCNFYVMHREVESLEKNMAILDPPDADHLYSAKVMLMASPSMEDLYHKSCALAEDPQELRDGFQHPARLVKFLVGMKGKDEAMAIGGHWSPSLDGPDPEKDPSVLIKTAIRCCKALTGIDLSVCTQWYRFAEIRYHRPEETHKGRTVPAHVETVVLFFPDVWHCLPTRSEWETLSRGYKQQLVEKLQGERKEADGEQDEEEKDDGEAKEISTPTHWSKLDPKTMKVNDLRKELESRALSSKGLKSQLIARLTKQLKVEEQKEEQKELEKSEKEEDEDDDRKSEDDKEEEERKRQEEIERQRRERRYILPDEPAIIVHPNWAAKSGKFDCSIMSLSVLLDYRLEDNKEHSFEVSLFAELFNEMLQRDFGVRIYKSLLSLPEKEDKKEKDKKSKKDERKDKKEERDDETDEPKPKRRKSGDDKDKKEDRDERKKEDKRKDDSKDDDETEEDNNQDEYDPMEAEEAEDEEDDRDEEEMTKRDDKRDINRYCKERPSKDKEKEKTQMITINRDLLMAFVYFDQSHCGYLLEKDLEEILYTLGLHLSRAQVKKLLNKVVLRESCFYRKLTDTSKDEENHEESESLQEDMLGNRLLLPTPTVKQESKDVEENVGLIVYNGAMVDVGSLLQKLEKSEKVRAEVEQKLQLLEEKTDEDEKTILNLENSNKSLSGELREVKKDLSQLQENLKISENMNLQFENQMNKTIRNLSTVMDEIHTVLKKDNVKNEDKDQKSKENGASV
Chain of UniProt Q14677 (Q14677 whole entry, looked up): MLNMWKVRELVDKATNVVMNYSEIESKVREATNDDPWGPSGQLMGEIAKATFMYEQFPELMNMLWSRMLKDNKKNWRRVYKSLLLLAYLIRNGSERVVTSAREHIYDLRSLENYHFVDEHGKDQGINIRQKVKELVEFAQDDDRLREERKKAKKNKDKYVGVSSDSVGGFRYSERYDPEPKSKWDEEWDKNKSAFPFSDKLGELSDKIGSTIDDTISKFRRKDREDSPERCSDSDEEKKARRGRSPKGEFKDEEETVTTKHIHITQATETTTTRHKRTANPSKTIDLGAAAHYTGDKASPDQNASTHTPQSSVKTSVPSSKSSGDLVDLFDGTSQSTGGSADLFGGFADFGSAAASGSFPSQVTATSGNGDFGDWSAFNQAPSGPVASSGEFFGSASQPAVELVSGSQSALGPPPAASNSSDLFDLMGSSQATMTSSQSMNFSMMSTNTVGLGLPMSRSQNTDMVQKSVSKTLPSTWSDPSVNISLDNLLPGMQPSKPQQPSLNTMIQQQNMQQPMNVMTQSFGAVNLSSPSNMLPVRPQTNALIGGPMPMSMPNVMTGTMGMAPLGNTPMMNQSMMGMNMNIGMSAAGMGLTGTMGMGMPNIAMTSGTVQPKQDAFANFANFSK
Chain of UniProt O95628 (O95628 whole entry, looked up): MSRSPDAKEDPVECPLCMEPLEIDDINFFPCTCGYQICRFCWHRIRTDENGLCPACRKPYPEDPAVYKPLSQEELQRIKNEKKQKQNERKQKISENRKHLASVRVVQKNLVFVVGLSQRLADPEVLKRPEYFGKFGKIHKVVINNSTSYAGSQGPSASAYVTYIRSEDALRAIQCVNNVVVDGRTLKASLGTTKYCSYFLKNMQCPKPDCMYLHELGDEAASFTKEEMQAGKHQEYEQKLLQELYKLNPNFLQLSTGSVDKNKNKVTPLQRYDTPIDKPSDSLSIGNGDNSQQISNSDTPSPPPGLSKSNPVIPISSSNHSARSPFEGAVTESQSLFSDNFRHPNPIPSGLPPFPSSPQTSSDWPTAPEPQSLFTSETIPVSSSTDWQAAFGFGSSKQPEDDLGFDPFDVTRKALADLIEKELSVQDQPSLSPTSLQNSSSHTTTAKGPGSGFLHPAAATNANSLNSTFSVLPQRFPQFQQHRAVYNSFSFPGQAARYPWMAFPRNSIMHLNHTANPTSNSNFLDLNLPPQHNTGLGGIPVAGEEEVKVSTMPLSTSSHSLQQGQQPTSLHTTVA
Chain of UniProt P19784 (P19784 whole entry, looked up): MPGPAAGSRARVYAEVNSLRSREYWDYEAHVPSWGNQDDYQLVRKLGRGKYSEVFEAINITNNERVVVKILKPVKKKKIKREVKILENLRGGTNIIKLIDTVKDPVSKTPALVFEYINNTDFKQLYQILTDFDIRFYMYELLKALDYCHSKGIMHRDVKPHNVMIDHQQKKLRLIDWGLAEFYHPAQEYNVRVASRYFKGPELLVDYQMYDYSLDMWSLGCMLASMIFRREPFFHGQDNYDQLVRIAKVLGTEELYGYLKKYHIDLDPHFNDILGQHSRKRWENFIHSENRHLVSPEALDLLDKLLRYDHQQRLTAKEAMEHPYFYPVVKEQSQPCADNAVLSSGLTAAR
Chain of UniProt O43405 (O43405 whole entry, looked up): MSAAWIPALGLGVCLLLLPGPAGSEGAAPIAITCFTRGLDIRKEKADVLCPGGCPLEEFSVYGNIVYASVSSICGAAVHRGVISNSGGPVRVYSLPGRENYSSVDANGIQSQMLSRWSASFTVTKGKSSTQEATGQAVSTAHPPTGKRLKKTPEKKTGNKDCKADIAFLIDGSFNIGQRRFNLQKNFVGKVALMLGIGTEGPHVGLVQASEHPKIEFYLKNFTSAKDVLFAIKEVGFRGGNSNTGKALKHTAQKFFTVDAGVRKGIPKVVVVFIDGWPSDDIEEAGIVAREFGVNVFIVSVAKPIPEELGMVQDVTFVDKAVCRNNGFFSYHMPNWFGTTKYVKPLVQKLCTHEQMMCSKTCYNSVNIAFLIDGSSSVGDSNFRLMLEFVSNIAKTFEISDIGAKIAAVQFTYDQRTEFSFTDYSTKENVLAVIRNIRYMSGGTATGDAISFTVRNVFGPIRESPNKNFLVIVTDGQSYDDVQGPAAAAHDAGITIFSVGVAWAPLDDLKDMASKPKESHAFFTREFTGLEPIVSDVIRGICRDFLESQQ

log2 fold change, inactive:
CEPT1 (UniProt Q9Y6K0) 0.033
CLPTM1L (UniProt Q96KA5) -0.025
CCM2 isoform 2 (UniProt Q9BSQ5) -0.019
CASP10 isoform 4 (UniProt Q92851) 0.06
CFAP36 isoform 2 (UniProt Q96G28) 0.116
CLASP2 isoform 3 (UniProt O75122) -0.046
CHCHD4 isoform 2 (UniProt Q8N4Q1) 0.036
CLUH, A0A494C0R8 0.119
CCDC167 (UniProt Q9P0B6) 0.034
CASP3 (UniProt P42574) 0.044
CDK19 (UniProt Q9BWU1) -0.013
COCH (UniProt O43405) -0.012
COX20 isoform 2 (UniProt Q5RI15) -0.022
CDC25B isoform 4 (UniProt P30305) -0.013
COX5B (UniProt P10606) 0.005
CCNT2 (UniProt O60583) -0.05
CASTOR2 (UniProt A6NHX0) -0.104
CAD (UniProt P27708) -0.089
C4A (UniProt P0C0L4) 0.149
CLINT1 isoform 3 (UniProt Q14677) 0.111
CNOT4 isoform 6 (UniProt O95628) -0.008
COMT (UniProt P21964) 0.017
CDK6 (UniProt Q00534) 0.036
CETN2 (UniProt P41208) 0.057
CSNK2A2 (UniProt P19784) 0.096
CD63 (UniProt P08962) -0.049
CHAF1A (UniProt Q13111) -0.126
CDK5RAP3 isoform 4 (UniProt Q96JB5) -0.057
CAVIN1 (UniProt Q6NZI2) 0.076
CHAMP1 (UniProt Q96JM3) 0.002
CBR1 (UniProt P16152) -0.019
CCAR1 (UniProt Q8IX12) -0.015
CASP7 isoform 3 (UniProt P55210) 0
CLCN3 isoform 2 (UniProt P51790) -0.039
CMTR1 (UniProt Q8N1G2) -0.016
CERS2 (UniProt Q96G23) -0.018
CSE1L (UniProt P55060) -0.003
CRKL (UniProt P46109) 0.014
